PrPC TRFRET: cell surface PrPC inhibition, primary TR-FRET screen | P04156 | inhibition, % at 13.8 µM | TR-FRET read-out | actives 0.43% (n = 370,000); in the data active = inhibition above about 24%
PfHsp40 rescue: rescue of PfHsp40-mediated yeast toxicity; S. cerevisiae expressing PfHsp40, growth rescue, ATP luminescence; growth rescue, % at 12.5 µM; actives 0.68% (n = 340,000); in the data active = growth rescue above about 28%, passing the limit was not always enough;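 also: yeast W303a lacking pdr1 and pdr3 grown in galactose medium; growth measured after three days at 30 °C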
PriA SSB inh: inhibitors of Klebsiella pneumoniae PriA binding to SSB C-terminal tail; inhibition, % at 33 µM; AlphaScreen SSBct-PriA binding, biotinylated peptide; actives 0.6% (n = 430,000); AID 1272365; in the data active = inhibition mostly above about 37%, no sharp cut-off; inactive = mostly below about 20%
Yp Topo-I inh: blocks Yersinia pestis topoisomerase I activity; AID 504884; activity, % at 10 µM; actives 0.064% (n = 360,000); Y. pestis Topo-I cleavage product accumulation, plate reader; in the data active = activity above about 50%, passing the limit was not always enough
BJeLR viability: kills HRASV12-expressing BJeLR cells; BJeLR (HRASV12) viability, CellTiter-Glo ATP luminescence, 48 h; actives 0.17% (n = 300,000); inhibition, % (no concentration beside the values); in the data active = inhibition above about 50%
PrP UTR inh: suppresses PrP 5' UTR mRNA reporter expression. cell-based PrP 5' UTR mRNA reporter, plate reader. inhibition, % (concentration not given with the values). actives 0.35% (n = 340,000); in the data active = inhibition above about 52%
Large screens that a line does not name were inactive. A selection: hits, their analogues and other compounds. The true share with any hit is near 1.7%.

CCOC(=O)c1c(NS(=O)(=O)c2ccccc2)n(CCCOC)c2nc3ccccc3nc12	PriA SSB inh 47
COC(=O)C1=C(C)N=c2s/c(=C\c3ccco3)c(=O)n2C1/C=C/c1ccccc1 (stereo not drawn)	none (no result: PrPC TRFRET, PfHsp40 rescue, Yp Topo-I inh, BJeLR viability, PrP UTR inh)
O=C(NCc1cccs1)C1CCN(S(=O)(=O)N2CCCC2)CC1	PfHsp40 rescue 33
COCc1cc(=O)n2[nH]c(N3CCN(C(=O)CCc4ccccc4)CC3)nc2n1	none (no result: PrPC TRFRET, PfHsp40 rescue, Yp Topo-I inh, BJeLR viability, PrP UTR inh)
C=C1C(=O)C23CCC4C(C)(C(=O)OC)CCCC4(C)C2CCC1(O)C3 (stereo not drawn)	PrPC TRFRET 86, PfHsp40 rescue 242 (no result: BJeLR viability)
Nn1c(-c2ccccn2)n[nH]c1=S	PriA SSB inh 83 (no result: PrPC TRFRET, PfHsp40 rescue, Yp Topo-I inh, BJeLR viability, PrP UTR inh)
Cc1cc(=O)n2c(-c3cccc(NC(=O)COc4ccc(Cl)cc4)c3)csc2n1	none (no result: PrPC TRFRET, PfHsp40 rescue, Yp Topo-I inh, BJeLR viability, PrP UTR inh)
COc1ccc(Cl)cc1C(=O)Nc1ccccc1-c1ccc(=O)n(C)n1	none (no result: PrPC TRFRET, PfHsp40 rescue, Yp Topo-I inh, BJeLR viability, PrP UTR inh)
CN(C)c1ccc(-c2nnc3sc(-c4ccccn4)nn23)cc1	PriA SSB inh 74 (no result: PrPC TRFRET, PfHsp40 rescue, Yp Topo-I inh, BJeLR viability, PrP UTR inh)
O=C1c2ccccc2NC(c2ccc(-c3ccc(F)cc3)o2)N1O (stereo not drawn)	PfHsp40 rescue 168 (no result: BJeLR viability)
CCn1c(=O)c(C(=O)NCCc2ccc(OC)c(OC)c2)c(O)c2ccccc21	none (no result: PrP UTR inh)
CN(CC(=O)Nc1ccccc1Br)C(=O)c1ccc(COc2ccccc2)cc1	none
O=S(=O)(c1cccs1)N1CCCCC(c2ccc(F)cc2)C1 (stereo not drawn)	none (no result: PrPC TRFRET, PfHsp40 rescue, Yp Topo-I inh, BJeLR viability, PrP UTR inh)
CC(C)C[C@@H]1NC(=O)[C@H](C(C)C)NC(=O)c2cc([N+](=O)[O-])cc(I)c2NCC[C@@H](C(N)=O)NC1=O	none (no result: PrPC TRFRET, PfHsp40 rescue, Yp Topo-I inh, PrP UTR inh)
CCCCN(Cc1ccccc1)c1ncnc2nc[nH]c12	none (no result: PrPC TRFRET)
Oc1ccccc1Nc1nc(NCc2ccco2)c2ccccc2n1	none
NNc1nc(-c2ccccc2)c2cc(Br)ccc2n1	none
Cc1onc(-c2c(F)cccc2Cl)c1C(=O)Nc1nccs1	none
COc1ccc(Br)cc1C1NC(=O)NC(C)=C1C(=O)N(C)C (stereo not drawn)	none
CCCCCCn1c(=O)c(C(=O)Nc2ncccc2C)c(O)c2ccccc21	PfHsp40 rescue 145
CNC(=O)Cn1nc(C2CC2)c2cnn(-c3ccccc3)c2c1=O	none (no result: PrPC TRFRET, PfHsp40 rescue, Yp Topo-I inh, BJeLR viability, PrP UTR inh)
C=CCn1c(=O)c(C(=O)NCc2ccccc2)c(O)c2ccccc21	PfHsp40 rescue 129
NS(=O)(=O)c1ccc(CCNC(=O)c2ccc(F)cc2)cc1	none (no result: PrPC TRFRET, PfHsp40 rescue, Yp Topo-I inh, BJeLR viability, PrP UTR inh)
Cc1cc(NC(=O)CSc2nc(C(C)(C)C)nc3ccccc23)no1	none
O=C(Nc1ccncc1)C(=O)NC1CCCC1	none (no result: PrPC TRFRET, PfHsp40 rescue, Yp Topo-I inh, BJeLR viability, PrP UTR inh)
c1ccc(-c2nn3c(-c4ccncc4)nnc3s2)nc1	PriA SSB inh 59 (no result: PrPC TRFRET, PfHsp40 rescue, Yp Topo-I inh, BJeLR viability, PrP UTR inh)
Cc1csc(NC(=O)CCCn2nc(-c3ccc(F)cc3)ccc2=O)n1	none (no result: PrPC TRFRET, PfHsp40 rescue, Yp Topo-I inh, BJeLR viability, PrP UTR inh)
COC(=O)CSC1CCN(C(=O)CCc2ccc(Cl)c(C(F)(F)F)c2)C1 (stereo not drawn)	none (no result: PrPC TRFRET, PfHsp40 rescue, Yp Topo-I inh, BJeLR viability, PrP UTR inh)
Cc1ccc(-n2nc3cc(C)c(NC(=S)NC(=O)/C=C/c4ccco4)cc3n2)cc1	none
COc1ccc(Nc2nnc(C)c3ccccc23)cc1C(N)=O	none
C=CCOc1ccccc1CN(C(=O)CCl)c1ccc2c(c1)OCO2	BJeLR viability 125
CCCCCCC(C)(C)c1ccc([C@@H]2C[C@H](O)CC[C@H]2CCCO)c(O)c1	PfHsp40 rescue 68 (no result: BJeLR viability)
COc1ccc(-c2nnc3sc(-c4ccccn4)nn23)cc1	PriA SSB inh 56 (no result: PrPC TRFRET, PfHsp40 rescue, Yp Topo-I inh, PrP UTR inh)
CC(N)c1csc(Nc2ccc(C(=O)c3ccccc3)cc2)n1 (stereo not drawn)	none (no result: PfHsp40 rescue, PriA SSB inh, BJeLR viability, PrP UTR inh)
CC(C)(C)c1ccc(-c2nnc3sc(-c4ccccn4)nn23)cc1	PriA SSB inh 46
O=c1[nH]cc(-c2ccc(Br)cc2)n1Cc1ccccc1	PriA SSB inh 77 (no result: PfHsp40 rescue)
COc1c2ccc(C(=O)NCC3CCCN(c4nccs4)C3)cc2nn1C (stereo not drawn)	none (no result: PrPC TRFRET, PfHsp40 rescue, Yp Topo-I inh, BJeLR viability, PrP UTR inh)
Cc1cc(OCC(=O)Nc2ccc(F)cc2Cl)nc(N2CCc3ccccc3C2)n1	none (no result: PrPC TRFRET, PfHsp40 rescue, Yp Topo-I inh, BJeLR viability, PrP UTR inh)
CS(=O)(=O)N1c2cccc3cccc(c23)S1(=O)=O	PfHsp40 rescue 48
Clc1cccc(CNc2ccn3nc(-c4ccccc4)cc3n2)c1	none (no result: PfHsp40 rescue, PriA SSB inh, BJeLR viability, PrP UTR inh)
Cc1ccc(Nc2nc(C(=O)N3CCN(S(C)(=O)=O)CC3)cs2)c(C)c1	none (no result: PrPC TRFRET, PfHsp40 rescue, Yp Topo-I inh, BJeLR viability, PrP UTR inh)
COc1ccc(Cl)c2sc(NC(=O)c3nc4ccccc4s3)nc12	none (no result: PrPC TRFRET, PfHsp40 rescue, Yp Topo-I inh, BJeLR viability, PrP UTR inh)
O=[N+]([O-])c1cccnc1SCc1ccccc1	PriA SSB inh 48
